In article PMC5540273 (PLoS ONE, 2017):

Tests used:
Settings in all cases: concentration: 1 μM, replicates: in singlicate; n = 1
DLK = test system: T1, DLK
T1 construct: gene MAP3K12

DMPK2 = test system: T2, DMPK2
T2 construct: gene CDC42BPG

DMPK = test system: DMPK
DRAK1 = test system: T3, DRAK1
T3 construct: gene STK17A

DRAK2 = test system: T4, DRAK2
T4 construct: gene STK17B

DYRK1A = test system: DYRK1A
DYRK1B = test system: DYRK1B
DYRK2 = test system: DYRK2
EGFR = test system: EGFR
EIF2AK1 = test system: EIF2AK1
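Note: KINOMEscan kinase panel screen.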

SMILES | %Inh (DLK) [%] | %Inh (DMPK2) [%] | %Inh (DMPK) [%] | %Inh (DRAK1) [%] | %Inh (DRAK2) [%] | %Inh (DYRK1A) [%] | %Inh (DYRK1B) [%] | %Inh (DYRK2) [%] | %Inh (EGFR) [%] | %Inh (EIF2AK1) [%]
CN(C)c1cc(-c2ccc3c(N)n[nH]c3c2)nc(N)n1 [GSK2219329] | 7 | 5 | 0 | 36 | 0 | 9 | 5 | 67 | 43 | 0
Cc1nc(N(C)[C@H]2CN(C(=O)CC#N)CC[C@H]2C)c2cc[nH]c2n1 | 0 | 5 | 0 | 0 | 0 | 0 | 0 | 7 | 0 | 0
COc1cc(Nc2nccc(N3CCC(NC(=O)C(C)c4ccc(Cl)cc4)C3)n2)cc(OC)c1OC (stereo not drawn) [GSK1379757] | 29 | 8 | 0 | 0 | 0 | 9 | 0 | 0 | 23 | 0
Nc1nc(-c2ccccc2F)c(-c2ccnc3ccccc23)s1 [GW560459] | 36 | 3 | 0 | 0 | 3 | 9 | 4 | 0 | 36 | 0
COc1cc2nccc(Nc3cccc(Oc4ccccc4)c3)c2cc1OC.Cl [GW284543] | 24 | 0 | 0 | 2 | 26 | 6 | 0 | 11 | 40 | 0
COc1cc(Nc2nccc(N3CCC(NC(=O)C4COc5ccccc5O4)C3)n2)cc(OC)c1OC (stereo not drawn) [GSK1379761] | 60 | 0 | 0 | 0 | 0 | 0 | 5 | 19 | 43 | 0
O=C(Nc1n[nH]c2nc(-c3ccccc3)c(Br)cc12)C1CC1 [SB-708998] | 17 | 0 | 0 | 5 | 0 | 8 | 0 | 1 | 1 | 34
COC(=O)c1c(-c2ccccc2)c2cc(Br)ccc2c(=O)n1Cc1ccc(S(C)(=O)=O)cc1 | 0 | 5 | 0 | 3 | 0 | 20 | 45 | 44 | 5 | 13
COc1ccc(Nc2nccc(N3CCC(NS(=O)(=O)c4ccc(NC(C)=O)cc4)C3)n2)cc1 (stereo not drawn) [GSK1379729] | 23 | 8 | 0 | 0 | 4 | 8 | 3 | 3 | 36 | 0
